# Measurements taken from PubChem BioAssay (Tox21).
# Records with an inconclusive call do not appear. A call without a number means that no potency is given here. Values without a mark were called inactive. The source made the active and inactive calls. Calls follow the shape of the dose curve; as a rule, active = well fitted activation curve with a large enough effect in the repeat runs; inconclusive = weak or mixed curves; inactive = flat fitted curve, though single readings scatter.
# Test: A CellTox Green Cytotoxicity Assay to monitor cytotoxicity in HepG2 cells - 32 hour (AID 1224883); also: nearly all actives have a fitted effect of over 50% in size
# Conditions: CellTox Green fluorescence; series mostly up to 76.8 µM
# Outline: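 Continuous culture of HepG2 cells with a membrane-impermeant DNA dye; rising fluorescence marks dead cells. Compound exposure lasted up to 40 h at 37 C, with reads every 8 h from 0 h.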
# Potency is read from the fitted curve at half-maximal effect.
Structure (SMILES),Potency,cytotoxicity increase
Cc1ccc(-c2ccccc2)cc1,43.6 µM (active),–
CC1=CCC(=C(C)C)CC1,inactive,–
S=C([S-])NCCNC(=S)[S-].S=C([S-])NCCNC(=S)[S-].[Mn+2].[Zn+2],inactive,–
C=Cc1ccccc1C=C,inactive,–
CC(C)CCCCCOC(=O)CCS,inactive,–
CCOC(=O)NNc1ccc(N(CC)CC(C)O)nn1 (stereo unspecified),inactive,–
NC[C@H]1O[C@H](O[C@H]2[C@H](O[C@@H]3O[C@H](CO)[C@@H](O)[C@H]3O)C(O)[C@H](N)C[C@@H]2N)[C@H](N)[C@@H](O)[C@@H]1O (stereo partly specified),–,7.9% [at 6.97 µM]
[Cu+],inactive,–
O=S(=O)(O)c1ccc(N=Nc2c(O)ccc3ccccc23)cc1,inactive,–
CC(C(=O)O)c1ccc2c(c1)[nH]c1ccc(Cl)cc12 (stereo unspecified),inactive,–
CCCCN(CCCC)CC(O)c1cc(Cl)cc2c1-c1ccc(Cl)cc1/C2=C/c1ccc(Cl)cc1 (stereo unspecified),23.9 µM (active),–
O=c1[nH]c(=O)n([C@H]2C[C@H](O)[C@@H](CO)O2)cc1F,6.01 µM (active),–
Cc1cc(-c2ccc(N=Nc3cc(S(=O)(=O)O)c4ccccc4c3N)c(C)c2)ccc1N=Nc1cc(S(=O)(=O)O)c2ccccc2c1N,inactive,–
COC(C)=O,inactive,–
O=C(O)c1cc(O)c2ccccc2c1O,24.5 µM (active),–
OC/C=C/CO,inactive,–
Nc1ccc(C(=O)O)c(O)c1,inactive,–
CCCCCCOC(=O)C(C)CC (stereo unspecified),inactive,–
COc1ccc(NC(=O)CC(C)=O)cc1,inactive,–
CCCCNS(=O)(=O)c1ccc(C)cc1,4.9 µM (active),–
CC1=Nc2ccccc2C1(C)C,43.7 µM (active),–
